Hits are enriched below; roughly 12% of the tested compounds scored in any of these assays.
SARS PLP yeast = blocks SARS-CoV papain-like protease in a yeast assay; actives 0.19% (n = 330,000); Potency, µM (doses to about 32.9 µM), inactives show top-dose activity, positive = growth rescue, hits mostly activators; S. cerevisiae expressing SARS-CoV PLpro, growth rescue; AID 485353; calls by dose curve; further: 0% is about no effect; nearly all actives have a fitted effect of over 55% in size
Sm TGR block = inhibitors of Schistosoma mansoni thioredoxin glutathione reductase | Q962Y6 | purified TGR, DTNB reduction, TNB absorbance 405 nm | Potency, µM (series often up to 114 µM), without a hit: at the highest dose activity change, negative = inhibition, actives largely listed as inhibitors | actives 3% (n = 360,000) | AID 485364; further: on the % scale 0 is the no-effect control and ±100 the full control effect; nearly all actives have a fitted effect of over 60% in size
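Kinetic colorimetric format: TGR-catalysed, NADPH-driven DTNB reduction monitored via TNB absorbance. Enzyme dispensed at 20 nM; compound exposure 15 min at room temperature before reaction start.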
Pf growth 48h = inhibits P. falciparum growth in the first generation, 48 h. actives 5.9% (n = 310,000). AID 504832. P. falciparum luciferase growth in erythrocytes, 48 h. Potency, µM (highest dose often 28.7 µM), without a hit: top-dose activity change, negative = inhibition, actives largely listed as inhibitors; further: on the % scale 0 is the no-effect control and ±100 the full control effect
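Growth was read as firefly luciferase luminescence after a 48 h, 37 C, 5% CO2 exposure of compounds to reporter-bearing P. falciparum cultures (0.1% parasitemia, 2% hematocrit final) in Albumax-supplemented RPMI 1640.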
Pf growth 96h = inhibits malaria parasite growth, 96 h; Potency, µM (doses to about 28.7 µM), without a hit: at the top dose activity change, negative = inhibition, hits mostly inhibitors; P. falciparum luciferase reporter growth, 96 h; actives 6.9% (n = 320,000); further: on the % scale 0 is the no-effect control and ±100 the full control effect
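P. falciparum expressing integrated firefly luciferase grown in erythrocytes (2% hematocrit, 0.05% parasitemia final) with compounds for 96 hours at 37 C, 5% CO2. Growth inhibition read as loss of luminescence after adding luciferase detection reagent.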
Starred values were filed as active, the others as inactive; u = inconclusive; x = no result shown; [ ] = another dose, or the depositor's remark. Unless noted, the call rests on the fitted dose curve; in most records, active means well fitted curve in the direction sought with a large enough effect; inconclusive means small, poorly fitted or top-dose-only effect, or another doubt; inactive means no such curve, though single readings can be large; an effect the other way counts as inactive or inconclusive. Potency means the concentration at half of the fitted maximal effect.

SMILES	SARS PLP yeast	Sm TGR block	Pf growth 48h	Pf growth 96h
CCn1c(/C=C/c2ccccc2Cl)nc2ccccc2c1=O	-3%	9%	1.9µM*	1.7µM*
CC(=O)Nc1ccc(Sc2ncccc2C(=O)Nc2ccc(F)cc2)cn1	-4%	u	13µM*	6.6µM*
Cn1nc([N+](=O)[O-])nc1Oc1ccc2ccccc2c1	10%	-2%	x	11%
COc1ccccc1CC(=O)Nc1ccc(S(=O)(=O)N(C)C2CCN(C)CC2)cc1	2%	8%	u	-27%
Nc1c(NCCN2CCCCC2)c2ccccc2oc1=O	1%	28µM*	0%	u
COCCN(C(=O)COC(=O)C12CC3CC(CC(Cl)(C3)C1)C2)c1c(N)n(Cc2ccccc2)c(=O)[nH]c1=O	-6%	-1%	12µM*	u
O=C(NC(=S)Nc1ccc(N2CCCCC2)cc1)c1ccco1	-2%	16µM*	144%	14%
CC(CNC(=O)c1ccccc1Cl)c1ccccc1 (configuration not stated)	4%	2%	49%	4%
COc1cc(OC)c(NC(=O)CCn2cnc3onc(-c4ccc(F)cc4)c3c2=O)cc1Cl	x	-5%	x	x
CCc1ccc(NC(=O)Cn2cc(S(=O)(=O)c3ccc(F)cc3)c(=O)c3cc(OC)ccc32)cc1	x	5%	x	x
COc1ccc(CCCc2nnc(SCC(=O)Nc3ccc(C)cc3C)o2)cc1	x	-4%	x	x
O=C(NCCc1ccncc1)c1ccc2nc(Cc3cccc(Cl)c3)oc2c1	-1%	1%	10%	-44%
CCN(c1ccccc1)S(=O)(=O)c1ccc2[nH]cc(C(=O)NCc3ccc(C)cc3)c(=O)c2c1	x	7%	x	x
c1ccc(C2[C@H]3CN(CC4CCCCC4)[C@H](c4ccccc4)C34CC2(c2ccccc2)C4)cc1 (some centres not stated)	-4%	-28%	u	u
O=C(NCC1CCCO1)C(=Cc1cccc([N+](=O)[O-])c1)C(=O)NCC1CCCO1 (configuration not stated)	-3%	-14%	u	13µM*
O=C(c1cccc(NS(=O)(=O)c2ccc(F)c(F)c2)c1)N1CCCCC1	-4%	4%	14%	19%
Cc1oc(-c2ccccc2Cl)nc1CSc1nncn2c1cc1occc12	x	-16%	x	x
Cc1ccc(C)c(Cn2nnc3c(=O)[nH]c(C4CCCN(C(=O)CC(C)C)C4)nc32)c1 (configuration not stated)	-2%	2%	u	x
COc1cc(-c2ccccc2)nc(N)n1	21%	-2%	x	3.3µM*
Cc1cc(C)c(-c2csc(NC(=O)C3=COCCO3)n2)c(C)c1	-27%	11%	9.3µM*	u
Cc1c(C(=O)NCCC2=CCCCC2)sc2ncnc(N3CCCCC3C)c12 (configuration not stated)	-19%	-16%	u	2.6µM*
CC(O)c1nc2ccccc2n1CCCc1ccccc1 (configuration not stated)	u	-16%	-40%	-13%
CCn1c2ccccc2c2c3ncc4cccn4c3ccc21	0%	28µM*	36%	55%
CCOC(=O)C1=NNC(C(=O)c2ccccc2)C1c1ccc(Cl)cc1 (configuration not stated)	-6%	-18%	-28%	18%
COc1ccccc1NC(=O)c1ccc(-n2ccnc2)c([N+](=O)[O-])c1	-3%	-6%	u	u
SMILES	SARS PLP yeast	Sm TGR block	Pf growth 48h	Pf growth 96h
CN(C)c1ccc(CNC(=O)C2CCN(C(=O)c3ccc(-n4ccc5ccccc54)s3)CC2)cc1	x	0%	x	x
COc1ccc(C2=C(C)C(=O)N(Cc3ccc(C(=O)NCc4cccc(C)c4)cc3)S2(=O)=O)cc1	x	-7%	x	x
COC(=O)c1ccc(CSc2nc3c(c(=O)n2-c2ccc(Br)cc2)SCC3)o1	14%	-32%	x	9.3µM*
CCOC(=O)Cn1c(=O)c2c(nc(N3CCCCC3)n2Cc2ccccc2)n(C)c1=O	12%	8%	5.2µM*	u
CCN(c1ccc(C)cc1C)S(=O)(=O)c1nnc(NC(=O)c2ccc(F)cc2)s1	x	7%	x	x
Cc1ccc(C2CC(c3cccs3)=NN2C(=O)CSC2=NN3CCCC(=O)N=C3S2)cc1 (configuration not stated)	-6%	-9%	9.3µM*	1µM*
O=C(CN1CCOCC1)NCc1ccccc1	6%	-31%	9%	u
COc1ccc(NC(=O)C23CC4CC(CC(Cl)(C4)C2)C3)cc1S(=O)(=O)N1CCOCC1	-22%	x	x	x
O=C(NCc1ccc(F)cc1)C(c1cccnc1)N(C(=O)c1csnn1)c1ccccc1 (configuration not stated)	3%	9%	-26%	10µM*
COc1cccc(NC(=O)CN(C)C(=O)c2cc(-c3ccco3)nc3ccccc23)c1	-3%	u	u	u
CCN(CCCCCN(C)C)Cc1cc2ccccc2o1	-1%	5%	10µM*	5.2µM*
O=C(NC(=S)Nc1cccc(Cl)c1Cl)C1CC1	-1%	u	12µM*	3%
CCN(CC)S(=O)(=O)c1ccc(OC)c(NC(=O)C(C)Oc2ccc3c(C)cc(=O)oc3c2)c1 (configuration not stated)	2%	-2%	1.9µM*	9.3µM*
Cn1c(C(=O)N2CCN(C(=O)c3ccco3)CC2)cc2c(=O)n3ccccc3nc21	6%	45µM*	19%	4.7µM*
COc1ccc(-c2oc3c(OC)c(OC)c(OC)c(O)c3c(=O)c2OC)cc1OC	14%	-13%	u	3.3µM*
CCCN(CCC)CCCNC(=S)Nc1ccc2nc(N3CCN(CC)CC3)cc(C)c2c1	2%	-28%	4.1µM*	-27%
O=C(COC(=O)/C=C/c1ccco1)Nc1ccccc1	-6%	56µM*	-2%	1%
CCCCn1c(N)c(N(CCOC)C(=O)c2cc(S(=O)(=O)N3CCCCC3)ccc2C)c(=O)[nH]c1=O	x	0%	u	5%
CC(=O)Nc1cccc(NC(=O)c2cc3c(=O)n4cccc(C)c4nc3n2C)c1	x	-11%	x	x
Cn1nc([N+](=O)[O-])c(C(C#N)c2nc3ccccc3n2C)c(Cl)c1=O (configuration not stated)	0%	32µM*	-9%	4%
Cc1ccc(CCNS(=O)(=O)c2c(C)nc3sc(C)c(C)n3c2=O)cc1	x	12%	x	x
Cc1cc(C)c(C)c(S(=O)(=O)ON2C(=O)c3ccccc3C2=O)c1C	-6%	1.4µM*	7%	82%
CCOC(=O)C1CCN(Cc2ccc(OCc3ccccc3)c(OC)c2)CC1	26%	46%	4%	u
O=C1NCC(c2ccccc2)C1C(=O)N/N=C/c1ccc(Cl)s1 (configuration not stated)	0%	u	-29%	7.4µM*
O=C(NC(=S)NCCc1ccccc1)c1ccccc1F	12%	40µM*	48%	-10%
Cc1cc(C(=O)NCc2ccccc2)c(=O)[nH]c1C	2%	u	17%	38%

From PubChem BioAssay
